Assay outcomes: PubChem, National Center for Advancing Translational Sciences (NCATS)
The full list was thinned out, with hits kept by preference.
Methyltransferases – Primary Screen for Target Class Profiling of Small Molecule Inhibitors of Methyltransferases | purified enzyme, MTase-Glo SAH luminescence; active compounds read low | calls only at 40 µM | 25,000 tested, 3.9% active | AID 1745853, 2022; call rule not given here
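Each enzyme was reacted with SAM and its substrate, with compounds tested once at 40 uM; SAH formed was read by MTase-Glo luminescence.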
Numbers without * were called inactive; i = inactive; + = active, no number; ! = not active in a repeat. % is set by controls: 0 for no effect and ±100 for the full control effect.

SMILES	Methyltransferases
O=C(NCCCc1ccccc1)C1CCC(CNS(=O)(=O)c2cccc3nsnc23)CC1 (stereo not given)	i
CCC(C)C(=O)OC1CC(O)C23C4OCC5(C(O)CC2C1(C)C(O)O4)C3C(=O)C(O)C1(C)C(O)(c2ccoc2)CC2OC251 (stereo not given)	+
COc1cc2nc(N3CCCC3)nc(NCCCCCN3CCCC3)c2cc1OC	+!
CC(C)CCNC(=O)C1(C)Cn2nc(C(C)(C)C)cc2C(=O)N1Cc1ccccc1Cl (stereo not given)	i
NC(Cc1c[nH]c2ccccc12)C(=O)O (stereo not given)	i
COc1ccc(/C=C/C(=O)Nc2ccccc2C(=O)O)cc1OC	i
CNCCC(c1cccs1)c1ccc(O)c2ccccc12 (stereo not given)	+
CCCn1c(=O)c2ccc(C(=O)NCC(C)C)cc2n2c(=O)n(CC(=O)c3cc(C)ccc3C)nc12	i
N=C(N)SCCc1cnc[nH]1	i
COc1ccc2cc3n(c2c1)CC(C)(C(=O)NC1CCCCCC1)N(c1ccccc1F)C3=O (stereo not given)	i
CC(C)Oc1ccc(CN2C(=O)c3cc(C(C)(C)C)nn3CC2(C)C(=O)NC2CCCCC2)cc1 (stereo not given)	i
CCCn1c(=O)c2ccccc2n2c(SCC(=O)NCc3ccc(Cl)cc3)nnc12	i
O=C(NCc1cccnc1)c1ccc2c(=O)nc3c(-c4ccccc4)n[nH]n3c2c1	i
CC1CCC(NC(=O)C2(C)Cn3c(cc4occc43)C(=O)N2CCCc2ccccc2)CC1 (stereo not given)	i
O=C(Nc1ccnc(NC(=O)C2CC2)c1)c1c(Cl)cccc1Cl	i
C=CCn1c(=O)c2ccc(C(=O)NC(C)C)cc2n2c(=O)n(CC(=O)Nc3cccc(F)c3)nc12	i
Cc1ccc(C)c(N2CCN(C(=O)CCc3nnc4n(CCC(C)C)c(=O)c5ccccc5n34)CC2)c1	i
CC1(C(=O)NC2CCCCCC2)Cn2c(nc3ccccc32)C(=O)N1Cc1ccccc1Cl (stereo not given)	i
O=C(O)c1ccc2c(c1)C1C=CCC1C(c1ccc(Cl)cc1)N2 (stereo not given)	+
COc1cc(N2CCC(N(C)C)CC2)ccc1Nc1ncc(Cl)c(Nc2ccccc2P(C)(C)=O)n1	+
C=C1C(=O)O[C@H]2[C@H]1[C@@H](OC(=O)/C(C)=C\C)C[C@]1(C)O[C@@H]1[C@H]1O[C@H]1C(=C)[C@H]2O	i
CCCN1C(=O)c2cc3occc3n2CC1(C)C(=O)NC1CCCCCC1 (stereo not given)	i
CCc1ccc(NC(=O)CSc2nnc3n(CCC(C)C)c(=O)c4ccccc4n23)cc1	i
CCc1ccccc1NC(=O)Cn1nc2n(C)c(=O)c3ccc(C(=O)NC(C)CC)cc3n2c1=O (stereo not given)	i
CCCn1c(=O)c2ccc(C(=O)NC(C)CC)cc2n2c(=O)n(CC(=O)c3ccc(OC)cc3)nc12 (stereo not given)	i
SMILES	Methyltransferases
O=C(NC1CCCN(c2cc(N3CCCC3)ncn2)C1)c1ccco1 (stereo not given)	i
CC(C)CCN1C(=O)c2ccccc2CC1(C)C(=O)NC1CCCCCC1 (stereo not given)	i
CC(=O)Nc1c2n(c3ccc(F)cc13)CC(C)(C(=O)NC1CCCCC1)N(Cc1ccccc1)C2=O (stereo not given)	i
Cc1cc2c(cc3n2CC(C)(C(=O)NC2CCCCC2)N(Cc2cccc(F)c2)C3=O)o1 (stereo not given)	i
CC(C)(C)c1cc2n(n1)CC(C)(C(=O)NC1CCCCCC1)N(Cc1ccccc1F)C2=O (stereo not given)	i
CC(C)(C)c1cc2n(n1)CC(C)(C(=O)NCc1ccccc1)N(c1ccc(F)cc1F)C2=O (stereo not given)	i
COc1ccc(N2CCN(CCNS(=O)(=O)c3ccc4oc(=O)c5ncn(C)c5c4c3)CC2)cc1	i
CN(C)CCCc1cc(C(=O)Nc2ccc(-c3ccncc3)cc2)ccc1O	+
Cc1nc(CN(C)c2ncnc3ccc(-c4ccc5c(c4)OCO5)cc23)cs1	+
CNC(=O)[C@H]1O[C@@H](n2cnc3c(NCc4ccc(N)cc4)ncnc32)[C@H](O)[C@@H]1O	i
CCN(CC)CCN1C(=O)c2ccc(-c3ccco3)n2CC1(C)C(=O)NC1CCCCC1 (stereo not given)	i
CN(C)CC[C@H](CSc1ccccc1)Nc1ccc(S(=O)(=O)NC(=O)c2ccc(N3CCN(Cc4ccccc4-c4ccc(Cl)cc4)CC3)cc2)cc1[N+](=O)[O-]	+
CC(=O)Nc1ccc(CN2CC3(Cc4ccccc4NC3=O)C2)cc1	i
COc1cc2c(Nc3cc(F)c(Cl)c(Cl)c3)ncnc2cc1OCC1CCCN(C)CCC1	+
NCC(O)c1ccc(O)c(O)c1 (stereo not given)	+
COc1ccccc1CCNC(=O)c1cc2n(n1)CC(C)(C(=O)NCc1ccccc1)N(C)C2=O (stereo not given)	i
CCCCNc1nc2c(S(=O)(=O)c3cc(C)ccc3C)nnn2c2ccccc12	i
CCCCN1C(=O)c2cc(C(=O)Nc3c(C)cccc3C)nn2CC1(C)C(=O)NC1CCCC1 (stereo not given)	i
Cc1ccc(Nc2ccn3c(=O)n(CC(=O)Nc4cc(F)ccc4F)nc3n2)cc1	i
CC1(C(=O)NC2CCCCCC2)Cn2c(ccc2-c2ccco2)C(=O)N1CCc1ccccc1 (stereo not given)	i
CC[N+]1(C/C2=C/CCCCCC2)CCC(NC(=O)C2c3cc(Cl)ccc3Oc3ccc(Cl)cc32)CC1 (stereo not given)	+
CCN1c2cc(C(=O)NCCc3ccccc3)ccc2C(=O)N2CCCCC21 (stereo not given)	i
CCCCOC(=O)COc1ccc2c(-c3ccccc3)cc(=O)oc2c1	i
CCc1ccc(NC(=O)c2sc(=S)n3c2[nH]c(=O)c2cc(Cl)ccc23)cc1	i
CCCCNC(=O)c1ncn2c1C(=O)N(C1CC1)C(C)(C(=O)NCc1ccc(OC)cc1)C2 (stereo not given)	i
SMILES	Methyltransferases
COc1cccc(C(=O)N(C)Cc2ccccc2C(F)(F)F)c1	i
CC(C)CCn1c(=O)c2ccccc2n2c(=O)n(CC(=O)Nc3cccc(F)c3)nc12	i
c1ccc2c(Oc3nc(Nc4ccc(N5CCOCC5)cc4)c4ncn(C5CCCCC5)c4n3)cccc2c1	+
CC(=O)Nc1cccc(-c2ccnc(-c3nnc(C)n3Cc3ccccc3)c2)c1	i
CCOC(=O)c1cc2n(n1)CC(C)(C(=O)NC1CCCCC1)N(c1cccc(CC)c1)C2=O (stereo not given)	i
CCOC(=O)c1cc2n(n1)CC(C)(C(=O)NCCC(C)C)N(c1cc(C)ccc1OC)C2=O (stereo not given)	i
O=C(Nc1ccccc1C(F)(F)F)N1CCCC(Cn2cnc3cccnc32)C1 (stereo not given)	i
O=C(CCCc1nnc2n3nc(-c4ccccc4)nc3c3ccccc3n12)NCCc1ccccc1	i
CCCN1C(=O)c2c(C(=O)Nc3cc(Cl)ccc3OC)ncn2CC1(C)C(=O)NC1CCCC1 (stereo not given)	i
COc1ccc(C(=O)Cn2nc3n(C(C)C)c(=O)c4ccc(C(=O)NC5CCCCC5)cc4n3c2=O)cc1	i
